Data taken from PubChem BioAssay (EPA / NIEHS).
Records with an inconclusive call do not appear. Calls of active or inactive are those of the source. The calls were made as follows, unless noted: active = hit-call score of the fitted dose curve at least 0.9, where 1 is the maximum; inconclusive = response in the unintended direction; inactive = score below 0.9.

How the values were obtained:
[1] = ATG_TCF_b_cat_CIS: Attagene CIS-FACTORIAL HepG2 Assay for human T-Cell-Factor with beta-catenin (TCF/b-cat) (AID 2282965; active = hit-call score of the fitted dose curve at least 0.9, where 1 is the maximum; inactive = score below 0.9); settings: HepG2 TCF/beta-catenin cis-reporter transcription, actives raise or lower the signal
In short: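 HepG2 cells transiently transfected with cis-promoter-driven multiplexed reporter units; reporter mRNA measured 24 h after dosing by RT-PCR, FAM labelling, HpaI digestion and capillary electrophoresis. Bidirectional fitting relative to DMSO baseline.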

[2] = ATG_TAL_CIS: Attagene CIS-FACTORIAL HepG2 Assay for human TAL Basal Promoter (AID 2282966; active = hit-call score of the fitted dose curve at least 0.9, where 1 is the maximum; inactive = score below 0.9;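 also: background control endpoint measuring basal TAL promoter reporter mRNA not a specific factor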); settings: HepG2 Attagene cis-factorial TAL promoter reporter; actives raise or lower the signal
In short: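 In this cell-based multiplex, HepG2 liver cells bearing cis-promoter reporter constructs are dosed for 24 hours. Total RNA is reverse-transcribed and amplified, labelled fragments are sized by capillary electrophoresis, and signal changes are fitted bidirectionally versus DMSO.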

[3] = ATG_TGFb_CIS: Attagene CIS-FACTORIAL HepG2 Assay for human Transforming Growth Factor (TGF) (AID 2282967; active = hit-call score of the fitted dose curve at least 0.9, where 1 is the maximum; inactive = score below 0.9); settings: HepG2 Attagene CIS TGFb reporter, mRNA transcription; actives raise or lower the signal
In short: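 Liver HepG2 line, cis-factorial reporter panel, 24 h dosing. Quantitation: RT-PCR products labeled with 6-FAM, cut with HpaI, resolved by capillary electrophoresis; DMSO-referenced bidirectional analysis.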

[4] = ATG_VDRE_CIS: Attagene CIS-FACTORIAL HepG2 Assay for human Vitamin D Receptor Element (VDRE) (AID 2282968; active = hit-call score of the fitted dose curve at least 0.9, where 1 is the maximum; inactive = score below 0.9); settings: HepG2 VDRE cis-reporter transcription, actives raise or lower the signal
In short: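 Transiently transfected HepG2 cells carrying cis-regulated reporter transcription units were exposed for 24 h. Reporter mRNA was measured by RT-PCR with fluorescent labelling and capillary electrophoresis, and fitted in both directions against DMSO.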

[5] = biological target: Nuclear receptor subfamily 1 group I member 3 (Homo sapiens) (UniProt Q14994); assay: ATG_CAR_TRANS: Attagene TRANS-FACTORIAL HepG2 Assay for human Constitutive Androstane Receptor (CAR) (AID 2282969); settings: HepG2 Attagene TRANS-FACTORIAL CAR reporter;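 also: activators raise reporter mRNA above DMSO so AC50 marks induction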
In short: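 HepG2 cells transiently transfected with GAL4-UAS reporter units; TRANS format reads activity of exogenous chimeric NR-Gal4 protein. After 24 h dosing, reporter mRNA quantified by RT-PCR, 6-FAM labelling and capillary electrophoresis; gain of signal fitted against DMSO.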

[6] = biological target: Estrogen receptor (Homo sapiens) (UniProt P03372); assay: ATG_ERa_TRANS: Attagene TRANS-FACTORIAL HepG2 Assay for human Estrogen Receptor alpha (ERa) (AID 2282970); settings: HepG2 Attagene TRANS ERa GAL4 reporter, mRNA
In short: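 After 24 h of compound treatment, RNA from HepG2 cells bearing transfected GAL4-UAS reporter constructs is converted to cDNA, amplified and fluorescently labelled. Capillary electrophoresis resolves the ERa-linked reporter; DMSO serves as negative control.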

[7] = biological target: X-box-binding protein 1 (Homo sapiens) (UniProt P17861); assay: ATG_Xbp1_CIS: Attagene CIS-FACTORIAL HepG2 Assay for human X-box Binding Protein 1 (XBP1) (AID 2282972; active = hit-call score of the fitted dose curve at least 0.9, where 1 is the maximum; inactive = score below 0.9); settings: HepG2 XBP1 cis-element reporter, Attagene multiplex; actives raise or lower the signal
In short: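 HepG2 cells transiently transfected with multiple cis-element reporter units report endogenous TF activity; 24 h exposure, then reporter mRNA measured by RT-PCR, 6-FAM labelling, HpaI digestion and capillary electrophoresis. Bidirectional fitting versus DMSO.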

[8] = ATG_M_19_TRANS: Attagene TRANS-FACTORIAL HepG2 Assay for M19 Transcription Factor (Internal Marker) (AID 2282974); settings: HepG2 Attagene TRANS-FACTORIAL M19 internal marker reporter
In short: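 Reporter mRNA induction was measured in transfected HepG2 cells 24 h after dosing. Endpoint fitted upward relative to DMSO and serves as a background control within the multiplexed TRANS panel.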

[9] = ATG_GAL4_TRANS: Attagene TRANS-FACTORIAL HepG2 Assay for GAL4 (Internal Marker) (AID 2282976); settings: HepG2 Attagene TRANS GAL4 internal marker reporter
In short: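 RT-PCR/capillary electrophoresis readout of reporter mRNA. HepG2, transient MRTU transfection (GAL4-UAS reporters), 24 h compound exposure. Background-control endpoint, positive direction vs DMSO baseline.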

[10] = biological target: Oxysterols receptor LXR-alpha (Homo sapiens) (UniProt Q13133); assay: ATG_LXRa_TRANS: Attagene TRANS-FACTORIAL HepG2 Assay for human Liver X Receptor alpha (LXRa) (AID 2282980); settings: HepG2 Attagene TRANS reporter, LXRa transactivation
In short: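 Read-out: reporter transcript levels by RT-PCR plus capillary electrophoresis, fluorescence intensity. Transiently transfected HepG2, exogenous NR-GAL4 chimera, GAL4-UAS reporters; 24 h compound exposure. Activity = increase over DMSO negative control.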

[11] = biological target: Oxysterols receptor LXR-beta (Homo sapiens) (UniProt P55055); assay: ATG_LXRb_TRANS: Attagene TRANS-FACTORIAL HepG2 Assay for human Liver X Receptor beta (LXRb) (AID 2282981); settings: HepG2 Attagene TRANS GAL4-LXRb reporter, mRNA
In short: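 HepG2 cells transiently transfected with GAL4-UAS reporter units for chimeric NR-Gal4 proteins, dosed for 24 h. Reporter transcripts measured by RT-PCR and capillary electrophoresis; gain-of-signal fitting relative to DMSO.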

[12] = biological target: Nuclear receptor subfamily 4 group A member 2 (Homo sapiens) (UniProt P43354); assay: ATG_NURR1_TRANS: Attagene TRANS-FACTORIAL HepG2 Assay for human Nuclear Receptor Related Protein 1 (NURR1) (AID 2282985); settings: HepG2 Attagene TRANS reporter, mRNA readout
In short: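 HepG2 cells transiently transfected with NURR1-Gal4 chimera and GAL4-UAS reporter units; after 24 hr compound exposure, reporter mRNA quantified by RT-PCR and capillary electrophoresis; gain of signal fitted against DMSO.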

[13] = biological target: Steroid hormone receptor ERR1 (Homo sapiens) (UniProt P11474); assay: ATG_ERRa_TRANS: Attagene TRANS-FACTORIAL HepG2 Assay for human Estrogen-Related Receptor alpha (ERRa) (AID 2282971); settings: HepG2 Attagene TRANS reporter, ERRa transactivation
In short: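 Transfected HepG2, 24 h dosing, ERRa-Gal4 chimera driving GAL4-UAS reporter. Readout: reporter mRNA via RT-PCR plus capillary electrophoresis (fluorescence). Positive direction vs DMSO control.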

[14] = biological target: Estrogen-related receptor gamma (Homo sapiens) (UniProt P62508); assay: ATG_ERRg_TRANS: Attagene TRANS-FACTORIAL HepG2 Assay for human Estrogen-Related Receptor gamma (ERRg) (AID 2282977); settings: HepG2 Attagene TRANS reporter, ERRg transactivation;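 also: hits increase reporter signal over DMSO so potencies reflect activators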
In short: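 Transfect HepG2 with multiple GAL4-UAS reporter transcription units; dose chemicals 24 h; isolate RNA, reverse-transcribe with oligo(dT), PCR-amplify, label with 6-FAM, digest with HpaI; size fragments by capillary electrophoresis. DMSO serves as negative control.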

[15] = biological target: Glucocorticoid receptor (Homo sapiens) (UniProt P04150); assay: ATG_GR_TRANS: Attagene TRANS-FACTORIAL HepG2 Assay for human Glucocorticoid Receptor (GR) (AID 2282978); settings: HepG2 Attagene TRANS GR reporter, mRNA transcription;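 also: activators score as hits since higher reporter transcript over DMSO is fitted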
In short: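 Reporter transcript levels, detected by fluorescence after RT-PCR and capillary electrophoresis, served as the endpoint. HepG2 cells bearing transfected GAL4-UAS reporters responsive to NR-GAL4 chimeras were incubated with compound 24 h; DMSO defined baseline.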

[16] = biological target: Hepatocyte nuclear factor 4-alpha (Homo sapiens) (UniProt P41235); assay: ATG_HNF4a_TRANS: Attagene TRANS-FACTORIAL HepG2 Assay for human Hepatocyte Nuclear Factor 4 alpha (HNF4a) (AID 2282982); settings: HepG2 HNF4a transactivation reporter, mRNA readout
In short: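 HepG2 cells transiently transfected with HNF4a-Gal4 chimera and GAL4-UAS reporter units, dosed for 24 h. Reporter mRNA measured by RT-PCR, fluorescent primer extension and capillary electrophoresis; gain-of-signal fitted relative to DMSO.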

[17] = ATG_M_06_TRANS: Attagene TRANS-FACTORIAL HepG2 Assay for M06 Transcription Factor (Internal Marker) (AID 2282983); settings: HepG2 Attagene TRANS M06 internal marker reporter
In short: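 After a 24 h chemical treatment of transfected HepG2, RNA underwent DNase I treatment, reverse transcription and reporter-specific PCR; labelled, HpaI-digested products were sized by capillary electrophoresis. Signal increase relative to DMSO defined activity.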

[18] = ATG_M_32_TRANS: Attagene TRANS-FACTORIAL HepG2 Assay for M32 Transcription Factor (Internal Marker) (AID 2282984); settings: HepG2 Attagene TRANS M32 internal marker reporter;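 also: transcript level of a background control reporter unit measured by RT-PCR and capillary electrophoresis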
In short: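 HepG2 cells transiently transfected with GAL4-UAS reporter units, dosed for 24 hours. Reporter mRNA quantified by RT-PCR, 6-FAM labelling, HpaI digestion and capillary electrophoresis; internal-marker signal fitted upward relative to DMSO.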

[19] = biological target: Transcriptional activator Myb (Homo sapiens) (UniProt P10242); assay: ATG_Myb_CIS: Attagene CIS-FACTORIAL HepG2 Assay for human Myeloblastosis (Myb) Proto-Oncogene Transcription Factor (AID 2282986; active = hit-call score of the fitted dose curve at least 0.9, where 1 is the maximum; inactive = score below 0.9); settings: HepG2 Attagene CIS-FACTORIAL Myb reporter transcription; actives raise or lower the signal
In short: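 Transiently transfected HepG2 cells, treated 24 h. Reporter mRNA quantified by RT-PCR/capillary electrophoresis; bidirectional fit relative to DMSO.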

[20] = biological target: Bile acid receptor (Homo sapiens) (UniProt Q96RI1); assay: ATG_FXR_TRANS: Attagene TRANS-FACTORIAL HepG2 Assay for Farnesoid X Receptor (FXR) (AID 2282979); settings: HepG2 Attagene TRANS FXR-GAL4 reporter transcription;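 also: hits raise reporter mRNA above DMSO so AC50 marks FXR activation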
In short: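 Read-out: fluorescent reporter transcripts quantified by capillary electrophoresis after RT-PCR of total RNA. Source cells were HepG2 transiently carrying chimeric NR-GAL4 plus GAL4-UAS reporter units, dosed 24 h. Activity fitted upward relative to DMSO baseline.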

Measured: AC50

Sequence of Estrogen receptor (Homo sapiens) (P03372 whole entry, looked up, the tested form may be a part): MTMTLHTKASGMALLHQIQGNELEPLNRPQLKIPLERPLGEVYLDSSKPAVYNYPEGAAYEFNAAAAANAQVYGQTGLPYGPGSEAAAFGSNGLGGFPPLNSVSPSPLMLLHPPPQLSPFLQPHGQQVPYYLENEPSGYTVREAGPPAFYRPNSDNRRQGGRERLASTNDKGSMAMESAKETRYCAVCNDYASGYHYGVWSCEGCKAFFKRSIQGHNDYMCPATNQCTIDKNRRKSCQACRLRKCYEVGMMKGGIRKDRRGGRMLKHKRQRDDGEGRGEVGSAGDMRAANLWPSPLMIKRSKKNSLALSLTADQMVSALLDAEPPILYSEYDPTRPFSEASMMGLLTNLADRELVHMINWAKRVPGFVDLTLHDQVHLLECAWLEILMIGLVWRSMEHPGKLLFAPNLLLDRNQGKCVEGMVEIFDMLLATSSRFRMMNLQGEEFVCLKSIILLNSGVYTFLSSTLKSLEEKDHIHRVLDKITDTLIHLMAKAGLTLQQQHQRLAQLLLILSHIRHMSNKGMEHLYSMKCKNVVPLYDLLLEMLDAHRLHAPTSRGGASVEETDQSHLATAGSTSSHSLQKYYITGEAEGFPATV
Sequence of Transcriptional activator Myb (Homo sapiens) (P10242 whole entry, looked up): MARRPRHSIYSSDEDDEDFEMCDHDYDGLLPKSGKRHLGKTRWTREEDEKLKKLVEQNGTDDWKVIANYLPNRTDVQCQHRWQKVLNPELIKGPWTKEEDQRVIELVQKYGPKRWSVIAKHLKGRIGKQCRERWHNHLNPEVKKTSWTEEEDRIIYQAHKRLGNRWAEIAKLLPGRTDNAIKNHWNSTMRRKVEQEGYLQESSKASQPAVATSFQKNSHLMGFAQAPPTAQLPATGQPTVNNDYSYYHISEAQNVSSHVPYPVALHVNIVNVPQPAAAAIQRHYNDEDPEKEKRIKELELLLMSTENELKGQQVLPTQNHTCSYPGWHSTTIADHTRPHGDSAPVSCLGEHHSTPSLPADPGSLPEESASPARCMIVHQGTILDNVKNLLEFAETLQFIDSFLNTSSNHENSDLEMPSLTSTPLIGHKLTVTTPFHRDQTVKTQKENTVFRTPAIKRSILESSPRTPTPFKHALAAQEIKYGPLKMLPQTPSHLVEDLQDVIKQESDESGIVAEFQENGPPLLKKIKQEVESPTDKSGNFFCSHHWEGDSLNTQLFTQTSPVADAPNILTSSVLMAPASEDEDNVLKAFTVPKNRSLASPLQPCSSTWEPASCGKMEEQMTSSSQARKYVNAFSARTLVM
Sequence of Nuclear receptor subfamily 1 group I member 3 (Homo sapiens) (Q14994 whole entry, looked up, the tested form may be a part): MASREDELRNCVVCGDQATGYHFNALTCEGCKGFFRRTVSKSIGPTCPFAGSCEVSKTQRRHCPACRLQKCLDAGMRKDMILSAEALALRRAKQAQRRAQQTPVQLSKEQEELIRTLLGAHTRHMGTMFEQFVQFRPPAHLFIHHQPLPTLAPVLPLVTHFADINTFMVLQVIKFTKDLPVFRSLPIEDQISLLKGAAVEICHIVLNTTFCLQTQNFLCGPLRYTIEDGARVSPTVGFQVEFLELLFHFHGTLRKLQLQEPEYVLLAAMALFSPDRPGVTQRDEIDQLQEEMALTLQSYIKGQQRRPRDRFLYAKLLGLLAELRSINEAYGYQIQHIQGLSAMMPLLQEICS
Sequence of Glucocorticoid receptor (Homo sapiens) (P04150 whole entry, looked up, the tested form may be a part): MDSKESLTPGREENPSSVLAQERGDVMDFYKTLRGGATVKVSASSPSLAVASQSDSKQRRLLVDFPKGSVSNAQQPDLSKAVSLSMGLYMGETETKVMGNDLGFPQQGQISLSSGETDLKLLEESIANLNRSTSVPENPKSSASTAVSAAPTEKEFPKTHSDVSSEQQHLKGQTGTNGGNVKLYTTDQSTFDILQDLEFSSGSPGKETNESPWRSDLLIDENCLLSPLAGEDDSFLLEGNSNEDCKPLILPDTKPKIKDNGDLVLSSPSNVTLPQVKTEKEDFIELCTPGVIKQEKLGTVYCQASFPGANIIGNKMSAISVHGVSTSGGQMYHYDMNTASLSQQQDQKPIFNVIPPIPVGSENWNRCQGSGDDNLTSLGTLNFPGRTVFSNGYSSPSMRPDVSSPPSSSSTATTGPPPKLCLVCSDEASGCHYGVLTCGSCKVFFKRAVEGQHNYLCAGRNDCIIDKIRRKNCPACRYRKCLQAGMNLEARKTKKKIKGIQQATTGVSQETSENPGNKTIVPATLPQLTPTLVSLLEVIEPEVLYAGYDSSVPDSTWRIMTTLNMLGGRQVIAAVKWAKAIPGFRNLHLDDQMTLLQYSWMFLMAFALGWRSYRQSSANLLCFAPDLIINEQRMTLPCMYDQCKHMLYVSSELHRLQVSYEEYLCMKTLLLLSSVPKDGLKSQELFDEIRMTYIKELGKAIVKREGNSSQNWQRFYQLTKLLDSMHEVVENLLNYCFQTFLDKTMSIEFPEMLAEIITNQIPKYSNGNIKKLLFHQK
Sequence of X-box-binding protein 1 (Homo sapiens) (P17861 whole entry, looked up): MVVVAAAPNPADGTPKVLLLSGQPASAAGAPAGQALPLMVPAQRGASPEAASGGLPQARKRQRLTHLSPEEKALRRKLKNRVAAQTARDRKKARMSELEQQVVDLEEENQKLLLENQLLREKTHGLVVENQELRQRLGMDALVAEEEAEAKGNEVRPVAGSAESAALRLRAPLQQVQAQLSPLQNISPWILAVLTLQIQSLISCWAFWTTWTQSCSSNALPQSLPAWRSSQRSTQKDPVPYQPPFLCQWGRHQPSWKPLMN
Sequence of Hepatocyte nuclear factor 4-alpha (Homo sapiens) (P41235 whole entry, looked up, the tested form may be a part): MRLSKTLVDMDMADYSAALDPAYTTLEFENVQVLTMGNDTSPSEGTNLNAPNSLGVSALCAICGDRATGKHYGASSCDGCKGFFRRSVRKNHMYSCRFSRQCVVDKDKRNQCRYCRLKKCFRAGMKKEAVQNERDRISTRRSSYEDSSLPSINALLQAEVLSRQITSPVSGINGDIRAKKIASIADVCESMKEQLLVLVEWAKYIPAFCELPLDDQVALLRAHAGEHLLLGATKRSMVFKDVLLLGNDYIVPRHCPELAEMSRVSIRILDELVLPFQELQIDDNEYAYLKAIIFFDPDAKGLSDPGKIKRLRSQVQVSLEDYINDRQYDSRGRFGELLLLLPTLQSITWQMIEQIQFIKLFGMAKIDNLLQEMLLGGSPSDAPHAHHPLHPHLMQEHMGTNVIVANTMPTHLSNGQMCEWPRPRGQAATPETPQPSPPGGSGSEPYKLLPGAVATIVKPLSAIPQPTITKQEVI
Sequence of Estrogen-related receptor gamma (Homo sapiens) (P62508 whole entry, looked up, the tested form may be a part): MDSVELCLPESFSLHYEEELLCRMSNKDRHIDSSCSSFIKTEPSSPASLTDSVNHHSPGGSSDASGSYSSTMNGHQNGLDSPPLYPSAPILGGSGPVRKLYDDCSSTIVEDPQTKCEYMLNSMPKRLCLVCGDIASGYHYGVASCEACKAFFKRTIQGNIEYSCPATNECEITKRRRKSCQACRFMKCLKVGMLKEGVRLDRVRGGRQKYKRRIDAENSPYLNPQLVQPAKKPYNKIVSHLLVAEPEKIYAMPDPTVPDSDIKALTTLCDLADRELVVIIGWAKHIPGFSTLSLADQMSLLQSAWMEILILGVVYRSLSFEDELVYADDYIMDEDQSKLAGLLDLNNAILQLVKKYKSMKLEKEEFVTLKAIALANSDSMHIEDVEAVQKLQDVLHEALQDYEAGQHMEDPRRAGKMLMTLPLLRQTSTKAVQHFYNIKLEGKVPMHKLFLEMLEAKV
Sequence of Oxysterols receptor LXR-beta (Homo sapiens) (P55055 whole entry, looked up, the tested form may be a part): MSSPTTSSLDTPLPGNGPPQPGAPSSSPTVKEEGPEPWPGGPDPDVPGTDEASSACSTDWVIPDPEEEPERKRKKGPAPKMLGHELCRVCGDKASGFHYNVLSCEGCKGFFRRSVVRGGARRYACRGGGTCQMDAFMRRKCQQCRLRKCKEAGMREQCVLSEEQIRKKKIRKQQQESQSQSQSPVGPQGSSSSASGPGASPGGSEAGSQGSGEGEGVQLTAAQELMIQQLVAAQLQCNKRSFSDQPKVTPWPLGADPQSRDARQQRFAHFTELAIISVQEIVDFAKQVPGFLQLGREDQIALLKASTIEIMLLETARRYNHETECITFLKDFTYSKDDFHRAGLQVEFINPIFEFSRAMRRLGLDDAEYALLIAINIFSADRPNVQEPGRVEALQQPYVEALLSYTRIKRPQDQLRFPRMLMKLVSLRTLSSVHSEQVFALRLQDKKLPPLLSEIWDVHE
Sequence of Steroid hormone receptor ERR1 (Homo sapiens) (P11474 whole entry, looked up, the tested form may be a part): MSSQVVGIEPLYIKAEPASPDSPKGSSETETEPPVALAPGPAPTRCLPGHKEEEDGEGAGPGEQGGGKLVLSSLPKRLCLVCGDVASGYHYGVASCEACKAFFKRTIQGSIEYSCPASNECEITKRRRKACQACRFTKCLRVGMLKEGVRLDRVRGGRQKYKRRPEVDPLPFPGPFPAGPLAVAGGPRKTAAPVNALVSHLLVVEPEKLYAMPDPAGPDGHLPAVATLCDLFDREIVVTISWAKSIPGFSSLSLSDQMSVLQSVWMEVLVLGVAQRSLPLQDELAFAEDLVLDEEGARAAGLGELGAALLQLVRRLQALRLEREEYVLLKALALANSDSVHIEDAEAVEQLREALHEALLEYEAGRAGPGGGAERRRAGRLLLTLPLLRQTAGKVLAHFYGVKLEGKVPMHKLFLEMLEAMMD
Sequence of Oxysterols receptor LXR-alpha (Homo sapiens) (Q13133 whole entry, looked up, the tested form may be a part): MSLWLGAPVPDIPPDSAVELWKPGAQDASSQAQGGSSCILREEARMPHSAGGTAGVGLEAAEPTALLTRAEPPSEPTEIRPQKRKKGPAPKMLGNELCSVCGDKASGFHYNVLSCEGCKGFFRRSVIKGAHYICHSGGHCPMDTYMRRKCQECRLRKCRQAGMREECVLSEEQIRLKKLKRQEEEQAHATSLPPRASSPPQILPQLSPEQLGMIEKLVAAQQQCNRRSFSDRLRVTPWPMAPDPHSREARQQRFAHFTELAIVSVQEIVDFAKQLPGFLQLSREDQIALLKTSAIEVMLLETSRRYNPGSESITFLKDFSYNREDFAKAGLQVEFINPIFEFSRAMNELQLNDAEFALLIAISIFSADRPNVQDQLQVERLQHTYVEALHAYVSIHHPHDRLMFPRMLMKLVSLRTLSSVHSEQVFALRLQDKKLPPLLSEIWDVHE

CC(CC=O)CC(C)(C)C (centres undefined)
not listed: [13] | [14] | [15] | [16] | [17] | [18] | [19] | [20]
inactive: all other assays above

CC1=CC(C)C(C=O)CC1 (centres undefined)
not listed: [8] | [9] | [20]
inactive: all other assays above

CC(=O)OCC=C(C)C
not listed: [11] | [12] | [13] | [14] | [18] | [20]
inactive: all other assays above

CCCCCCCO
active: [6] 67.1 µM
not listed: [9] | [11] | [12] | [13] | [14] | [15] | [16] | [20]
inactive: all other assays above

O=S(=O)(O)c1ccc(N=Nc2c(O)ccc3ccccc23)cc1
not listed: [9] | [13] | [14] | [15] | [17] | [18] | [20]
inactive: all other assays above

C=CCOC(=O)c1ccc(C(=O)OCC=C)c(C(=O)OCC=C)c1
active: [4] 41.6 µM
not listed: [9] | [11] | [12] | [13] | [14] | [16] | [18] | [20]
inactive: all other assays above

CC1CCC(=O)C1=O (centres undefined)
inactive: [1] | [2] | [3] | [4] | [5] | [6] | [7] | [8] | [9] | [15] | [12]

COc1cc(O)c(C(=O)c2ccccc2)cc1S(=O)(=O)O
not listed: [11] | [13] | [14] | [15] | [18] | [20]
inactive: all other assays above

CC(C)=CCCC(C)=CC#N
not listed: [11] | [12] | [13] | [14] | [16] | [18] | [20]
inactive: all other assays above

C=C(C)OC(C)=O
not listed: [7] | [18] | [20]
inactive: all other assays above

C=CC(=O)OCCCCCCOC(=O)C=C
active: [4] 25.6 µM | [7] 26.6 µM
not listed: [9] | [12] | [15] | [20]
inactive: all other assays above

C=C(C)C(=O)OCCCCCCCCCCCC
active: [6] 56.7 µM
not listed: [9] | [10] | [11] | [17] | [20]
inactive: all other assays above

CCCCC(CC)COC(=O)/C=C/c1ccc(OC)cc1 (centres undefined)
not listed: [8] | [9] | [11] | [20]
inactive: all other assays above

CC(Cl)COP(=O)(OCC(C)Cl)OCC(C)Cl (centres undefined)
active: [4] 3.75 µM
not listed: [10] | [17] | [20]
inactive: all other assays above

C=C[Si](OCCOC)(OCCOC)OCCOC
active: [4] 5.92 µM
not listed: [13] | [14] | [15] | [17] | [20]
inactive: all other assays above

CCOc1ccc(NC(N)=O)cc1
not listed: [8] | [12] | [13] | [14]
inactive: all other assays above

NNS(=O)(=O)c1ccc(Oc2ccc(S(=O)(=O)NN)cc2)cc1
not listed: [5] | [14] | [15] | [17] | [18] | [20]
inactive: all other assays above

OCCCc1ccccc1
not listed: [5] | [9] | [12] | [14] | [20]
inactive: all other assays above

CC(=O)OCCc1ccccc1
inactive: [1] | [2] | [3] | [4] | [5] | [6] | [7] | [16] | [17] | [19]
